Only some compounds are listed: those with a hit (about 3.4% of all), similar ones and a draw of the others.
GPR151 activ: activates the human receptor GPR151; 1% of 650,000 active; AID 1508602; activation, % at 11.2 µM; PathHunter beta-arrestin GPR151 cells, luminescence; Q8TDV0; in the data active = activation above about 4.9%
Target sequence (Q8TDV0 whole entry, looked up): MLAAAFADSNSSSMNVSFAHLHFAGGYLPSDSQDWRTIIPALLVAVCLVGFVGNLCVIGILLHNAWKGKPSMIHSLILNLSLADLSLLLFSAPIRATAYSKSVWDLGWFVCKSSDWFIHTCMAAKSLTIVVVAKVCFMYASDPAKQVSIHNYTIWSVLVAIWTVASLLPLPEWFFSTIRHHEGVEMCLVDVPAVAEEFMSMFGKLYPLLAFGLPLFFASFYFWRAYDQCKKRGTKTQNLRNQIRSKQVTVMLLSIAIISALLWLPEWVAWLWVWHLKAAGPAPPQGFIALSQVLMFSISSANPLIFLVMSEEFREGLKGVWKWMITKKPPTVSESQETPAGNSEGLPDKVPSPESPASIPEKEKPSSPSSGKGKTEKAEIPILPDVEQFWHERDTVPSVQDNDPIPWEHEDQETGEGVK
FBW7 activator: human FBW7 E3 ligase activation, primary screen | AlphaScreen FBW7–phospho-cyclin E peptide binding, activator screen | normalized activity (activation), % at 26.1 µM | 0.13% of 650,000 active | Q969H0; in the data active = normalized activity above about 1.9%;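 note: purified mutant Fbw7 with reduced substrate affinity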
TEAD-YAP inh: TEAD-YAP interaction inhibition; inhibition, % at 9.12 µM; 1.4% of 640,000 active; AID 1259422; HEK-TIYL cells, TEAD-Gal4/YAP UAS-luciferase luminescence; in the data active = inhibition above about 32%
MITF inh: inhibitors of human MITF. inhibition, % at 2.6 µM. AID 1259374. AlphaScreen MITF homodimerization, bead proximity signal. 0.91% of 650,000 active; in the data active = inhibition above about 50%
Hits are given with their value.

What do the screens show for `Nc1nc2c3cc4c(nc3sc2c2ccccc12)CCC4`?
GPR151 activ: inactive; FBW7 activator: inactive; TEAD-YAP inh: 33.8; MITF inh: inactive

Results for COCCNc1cc(-c2ccc(F)cc2)nc(-c2ccccn2)n1 ?
GPR151 activ: inactive; FBW7 activator: inactive; TEAD-YAP inh: 74; MITF inh: inactive

How did COc1cccc(C(=O)Nc2cccc(OC(=O)c3cc(S(=O)(=O)N4CCCCC4)ccc3Cl)c2)c1 do in these assays?
GPR151 activ: inactive; FBW7 activator: inactive; TEAD-YAP inh: 47; MITF inh: inactive

Results for Cn1cccc1CN1CCN(S(C)(=O)=O)CC1 ?
GPR151 activ: inactive; FBW7 activator: inactive; TEAD-YAP inh: inactive; MITF inh: inactive

Results for NC(=O)c1ccc(Nc2nccc(-c3cccc(Nc4ccccc4)c3)n2)cc1 ?
GPR151 activ: inactive; FBW7 activator: inactive; TEAD-YAP inh: 46; MITF inh: inactive

How did Cc1ccccc1CN1C(=O)CSc2ccc(C(=O)N3CCN(c4ccccn4)CC3)cc21 do in these assays?
GPR151 activ: inactive; FBW7 activator: inactive; TEAD-YAP inh: 45; MITF inh: inactive

How did COC(=O)c1ccc(C)c(NS(=O)(=O)c2ccc(OC)cc2)c1 do in these assays?
GPR151 activ: inactive; FBW7 activator: inactive; TEAD-YAP inh: 66.0; MITF inh: inactive

Results for Oc1ccccc1CNc1ccc(F)cc1 ?
GPR151 activ: inactive; FBW7 activator: inactive; TEAD-YAP inh: inactive; MITF inh: inactive

Results for c1ccc(N2CCN(c3nc(NCc4cccnc4)c4ncn(-c5ccsc5)c4n3)CC2)nc1 ?
GPR151 activ: inactive; FBW7 activator: inactive; TEAD-YAP inh: 50.9; MITF inh: inactive

How did COc1ccc(-c2cc(C(=O)Nc3cccc(O)c3)no2)cc1 do in these assays?
GPR151 activ: inactive; FBW7 activator: inactive; TEAD-YAP inh: 90.3; MITF inh: inactive

Results for CC(=C\c1ccco1)/C=C1/SC(=S)N(CC(=O)O)C1=O ?
GPR151 activ: inactive; FBW7 activator: inactive; TEAD-YAP inh: inactive; MITF inh: 54

How did Cc1cc(=O)oc2c1ccc1oc(C(=O)c3ccc(Cl)cc3)c(-c3ccccc3)c12 do in these assays?
GPR151 activ: inactive; FBW7 activator: inactive; TEAD-YAP inh: 63.2; MITF inh: inactive

Results for COc1ccc(CCNC(=O)c2sc3ncnc(N4CCN(c5ccccc5OC)CC4)c3c2C)cc1OC ?
GPR151 activ: inactive; FBW7 activator: inactive; TEAD-YAP inh: inactive; MITF inh: inactive

Results for Nc1ccc(C(=O)Nc2nc3cc4sc(NC(=O)c5ccc(N)cc5)nc4cc3s2)cc1 ?
GPR151 activ: inactive; FBW7 activator: 6.7; TEAD-YAP inh: inactive; MITF inh: inactive

How did CCOC(=O)C1=C(C)N=c2s/c(=C\c3ccc(-c4ccc(C(=O)O)cc4)o3)c(=O)n2C1c1ccccc1OC (stereo not drawn) do in these assays?
GPR151 activ: inactive; FBW7 activator: inactive; TEAD-YAP inh: inactive; MITF inh: inactive

How did COc1ccc(/C=C/C(=O)Nc2nc(-c3ccc(F)cc3)cs2)cc1OC do in these assays?
GPR151 activ: inactive; FBW7 activator: inactive; TEAD-YAP inh: 57; MITF inh: inactive

How did Cc1cc(C(=O)COC(=O)CCCNC(N)=O)c(C)n1-c1cccc(C(F)(F)F)c1 do in these assays?
GPR151 activ: inactive; FBW7 activator: inactive; TEAD-YAP inh: inactive; MITF inh: inactive

What do the screens show for `Cc1ccccc1-n1c(SCC(=O)Nc2nccs2)nnc1-c1ccncc1`?
GPR151 activ: inactive; FBW7 activator: inactive; TEAD-YAP inh: inactive; MITF inh: inactive

Results for Oc1ccc(/C=N/Nc2ncc(-c3ccccc3)cn2)c(O)c1 ?
GPR151 activ: inactive; FBW7 activator: inactive; TEAD-YAP inh: 62; MITF inh: inactive

Results for O=C(NCCCN1CCN(c2ccc(Cl)cc2)CC1)Nc1ccc(F)cc1 ?
GPR151 activ: inactive; FBW7 activator: inactive; TEAD-YAP inh: inactive; MITF inh: inactive

How did O=C(NCCOC12CC3CC(CC(C3)C1)C2)c1cc([N+](=O)[O-])ccc1Cl do in these assays?
GPR151 activ: inactive; FBW7 activator: inactive; TEAD-YAP inh: 33; MITF inh: inactive

How did Cc1cc2c(=O)n(CC(=O)NCC(=O)Nc3ccc4c(c3)OCCO4)cnc2s1 do in these assays?
GPR151 activ: inactive; FBW7 activator: inactive; TEAD-YAP inh: inactive; MITF inh: inactive

What do the screens show for `Cc1ccc([N+](=O)[O-])cc1S(=O)(=O)Nc1ccc(N)cc1`?
GPR151 activ: inactive; FBW7 activator: inactive; TEAD-YAP inh: inactive; MITF inh: inactive

How did Oc1ccc(CCNc2ccnc(Nc3ccc4ncccc4c3)n2)cc1 do in these assays?
GPR151 activ: inactive; FBW7 activator: inactive; TEAD-YAP inh: inactive; MITF inh: inactive

What do the screens show for `Cc1cc(C(=O)CCl)c(C)n1Cc1cccs1`?
GPR151 activ: inactive; FBW7 activator: inactive; TEAD-YAP inh: inactive; MITF inh: inactive

What do the screens show for `CC(=C\c1sc2oc3ccccc3c2[n+]1CCO)/C=C1/Sc2oc3ccccc3c2N1CCO`?
GPR151 activ: inactive; FBW7 activator: inactive; TEAD-YAP inh: inactive; MITF inh: inactive

How did COc1cccc2c(SCC(=O)Nc3ccc4c(c3)OCO4)nccc12 do in these assays?
GPR151 activ: inactive; FBW7 activator: inactive; TEAD-YAP inh: 48.3; MITF inh: inactive

What do the screens show for `CC(=O)NC(=S)Nc1sc2c(c1C#N)CCCCC2`?
GPR151 activ: inactive; FBW7 activator: inactive; TEAD-YAP inh: 66; MITF inh: inactive

Results for O=c1c2sccc2nc(SCc2cc(=O)n3cc(Cl)ccc3n2)n1Cc1ccccc1 ?
GPR151 activ: inactive; FBW7 activator: inactive; TEAD-YAP inh: inactive; MITF inh: inactive

How did N#Cc1c(NC(=O)c2nn3c(C(F)(F)F)cc(-c4cccs4)nc3c2Cl)sc2c1CCCCC2 do in these assays?
GPR151 activ: inactive; FBW7 activator: inactive; TEAD-YAP inh: inactive; MITF inh: inactive

Results for OC1(C#Cc2ccccc2)CCCCCC1 ?
GPR151 activ: inactive; FBW7 activator: inactive; TEAD-YAP inh: inactive; MITF inh: inactive

Results for COc1cc(OC)cc(C(=O)NN=C2CCN(C)CC2)c1 ?
GPR151 activ: inactive; FBW7 activator: inactive; TEAD-YAP inh: 50.5; MITF inh: inactive

Results for COc1ccc(/C=N\Nc2nc3ccccc3s2)cc1 ?
GPR151 activ: inactive; FBW7 activator: inactive; TEAD-YAP inh: 42; MITF inh: inactive

Results for COC(=O)c1ccccc1NC(=O)C/C(C)=N/NC(=O)CC#N ?
GPR151 activ: inactive; FBW7 activator: inactive; TEAD-YAP inh: inactive; MITF inh: inactive

What do the screens show for `COc1ccc(C2=NN(C(=O)c3ccco3)C(O)(C(F)(F)F)C2)cc1` (stereo not drawn)?
GPR151 activ: inactive; FBW7 activator: inactive; TEAD-YAP inh: 41.3; MITF inh: inactive

How did COc1ccccc1-n1c(C)cc(/C=C2/C(=N)N3C=CSC3=NC2=O)c1C do in these assays?
GPR151 activ: inactive; FBW7 activator: inactive; TEAD-YAP inh: 94.3; MITF inh: inactive

How did CCCCCC(=O)Nc1cccc(C(=O)O)c1 do in these assays?
GPR151 activ: inactive; FBW7 activator: inactive; TEAD-YAP inh: inactive; MITF inh: inactive

Results for Cc1ccc(NC(=O)CN2CCN(CCN=Cc3c(O)[nH]c(=O)[nH]c3=O)CC2)cc1 ?
GPR151 activ: inactive; FBW7 activator: inactive; TEAD-YAP inh: inactive; MITF inh: inactive

What do the screens show for `COc1cc(SC)ccc1C(=O)N1CCN(c2cccc(Cl)c2)CC1`?
GPR151 activ: inactive; FBW7 activator: inactive; TEAD-YAP inh: 51.2; MITF inh: inactive

How did Cc1ccccc1Nc1sc(C(=O)c2ccc(Cl)cc2)c(N)c1C(=O)NCc1ccc(Cl)cc1 do in these assays?
GPR151 activ: inactive; FBW7 activator: inactive; TEAD-YAP inh: inactive; MITF inh: inactive

How did Cc1ccc(S(=O)(=O)N2CCN(Cc3cccc(C)c3)CC2)cc1 do in these assays?
GPR151 activ: inactive; FBW7 activator: inactive; TEAD-YAP inh: inactive; MITF inh: inactive

Source: PubChem BioAssay
